Measured values reported in the supplement of paper PMC6522484.
± gives the standard deviation of the averaged measurements.

Assays:
DLD1 [1] = assay: cell viability (CellTiter-Glo) relative to plate median (fraction of plate median); higher = more viable cells; conditions: 5 µM; treatment time 24 h; reporter: 7TFP
Method in brief: (§1)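 On parallel plates, a Tecan F500 reader recorded either firefly luciferase or CellTiterGlo luminescence. The plates held colorectal cancer cells stably transduced with lentiviral TCF/Wnt firefly luciferase reporters (7TFP or TCF4/Wnt), seeded in 384-well format and treated 24 h later with library compounds at a final 5 µM for 24 h. Per-well signals were normalised to the plate median (webcellHTS2, additive, no log transformation), and two independent replicates were averaged.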

HCT116 = assay: as above; conditions: 5 µM; treatment time 24 h; reporter: TCF4/Wnt
Method in brief: as §1

SW480 [2] = assay: as above; conditions: 5 µM; treatment time 24 h; reporter: 7TFP
Method in brief: as §1

DLD1 [3] = assay: TCF/Wnt firefly luciferase reporter signal relative to plate median (fraction of plate median); higher = higher Wnt reporter signal; conditions: 5 µM; treatment time 24 h; reporter: 7TFP
Method in brief: as §1

SW480 [4] = assay: as above; conditions: 5 µM; treatment time 24 h; reporter: 7TFP
Method in brief: as §1

Row | SMILES | cell viability (DLD1 [1]) | cell viability (HCT116) | cell viability (SW480 [2]) | TCF/Wnt firefly luciferase reporter signal (DLD1 [3]) | TCF/Wnt firefly luciferase reporter signal (SW480 [4])
1 | CC12CCC(CC1)C(C)(C)O2 | 0.996 ± 0.049 | 1.055 ± 0.0071 | 0.934 ± 0.019 | 1.21 ± 0.18 | 1.11 ± 0.099
2 | COC(=O)[C@H](c1ccccc1Cl)N1CCc2sccc2C1 | 1.045 ± 0.0071 | 0.921 ± 0.02 | 1.07 ± 0.028 | 0.853 ± 0.041 | 0.906 ± 0.016
3 | C=C1CC[C@H](O)C/C1=C/C=C1\CCC[C@]2(C)[C@@H]([C@H](C)/C=C/[C@H](C)C(C)C)CC[C@@H]12 | 0.982 ± 0.054 | 0.995 ± 0.11 | 0.954 ± 0.016 | 1.07 ± 0.16 | 1.09 ± 0.014
4 | CCNC(=O)CC[C@H](N)C(=O)O | 1.01 ± 0.021 | 1.03 ± 0.06 | 0.998 ± 0.018 | 1.13 ± 0.11 | 1.05 ± 0.014
5 | COC(=O)/C=C/c1ccc(O)c(O)c1 [Caffeic acid methylester] | 0.918 ± 0.079 | 0.987 ± 0.12 | 0.979 ± 0.072 | 1.02 ± 0.098 | 1.04 ± 0.087
6 | CCc1c(O)cc(C(C)CC)oc1=O (stereo not given) [Germicidin] | 1.02 ± 0.014 | 0.92 ± 0.034 | 0.965 ± 0.05 | 0.946 ± 0.16 | 1.06 ± 0.09
7 | C[C@@H]1NC(=O)[C@H](Cc2ccccc2)NC1=O [cyclo(alanylphenylalanyl)] | 1 ± 0.053 | 0.997 ± 0.17 | 0.96 ± 0.025 | 0.987 ± 0.12 | 1.04 ± 0.014
8 | CC[C@H]1OC(=O)[C@H](C)[C@@H](O[C@H]2C[C@@](C)(OC)[C@@H](O)[C@H](C)O2)[C@H](C)[C@@H](O[C@@H]2O[C@H](C)C[C@H](N(C)C)[C@H]2O)[C@](C)(O)C[C@@H](C)[C@@H]2N[C@@H](COCCOC)O[C@H]([C@H]2C)[C@]1(C)O | 1.02 ± 0.049 | 0.991 ± 0.027 | 0.931 ± 0.0028 | 0.975 ± 0.05 | 0.998 ± 0.045
9 | COc1ccc2c(c1)OC/C(=C\c1ccc(OC)c(O)c1)C2=O | 0.933 ± 0.054 | 1.02 | 1.03 ± 0.035 | 0.972 ± 0.11 | 0.98 ± 0.086
10 | CC(CN1c2ccccc2Sc2ccccc21)N(C)C (stereo not given) | 1.09 ± 0.05 | 1.1 ± 0.064 | 1.08 ± 0.014 | 1.05 ± 0.15 | 1.115 ± 0.0071
11 | CCCCCCCCCCCCCc1ccco1 | 1.05 | 1.03 ± 0.021 | 1.02 ± 0.021 | 0.964 ± 0.14 | 0.987 ± 0.12
12 | CN(C)[C@@H]1C(O)=C(C(N)=O)C(=O)[C@@]2(O)C(O)=C3C(=O)c4c(O)cccc4[C@@](C)(O)[C@H]3[C@H](O)[C@@H]12 | 1.02 ± 0.17 | 1.07 ± 0.071 | 1.01 ± 0.021 | 0.901 ± 0.18 | 1 ± 0.071
13 | COC(=O)C(O)c1ccccc1 (stereo not given) | 1.04 ± 0.021 | 1.11 | 1.07 ± 0.035 | 1.04 ± 0.042 | 0.876 ± 0.019
14 | O=C(O)c1cc(=O)c2ccccc2o1 | 0.859 ± 0.082 | 0.961 ± 0.11 | 0.987 ± 0.014 | 0.909 ± 0.12 | 0.993 ± 0.011
15 | N[C@@H](CCC(=O)N[C@@H](CS)C(=O)NCC(=O)O)C(=O)O | 1.03 ± 0.042 | 1.06 ± 0.11 | 1.02 | 1.03 | 1.13 ± 0.13
16 | COc1cc(-c2coc3cc(O[C@@H]4O[C@H](CO)[C@@H](O)[C@H](O)[C@H]4O)c(OC)c(O)c3c2=O)cc(O)c1OC | 1.1 ± 0.057 | 1.12 ± 0.078 | 1.09 ± 0.014 | 1.01 ± 0.15 | 0.885 ± 0.023
17 | C#C[C@]1(O)CC[C@H]2[C@@H]3CCC4=C(CCC(=O)C4)[C@H]3CC[C@@]21C | 0.905 ± 0.022 | 0.974 ± 0.14 | 0.913 ± 0.014 | 1.07 ± 0.13 | 1.07 ± 0.057
18 | COc1ccc(CCN(C)CCCC(C#N)(c2ccc(OC)c(OC)c2)C(C)C)cc1OC (stereo not given) | 1.04 ± 0.12 | 0.971 ± 0.07 | 1.02 ± 0.014 | 1.01 ± 0.12 | 1.03 ± 0.11
19 | C=C(C)[C@H]1COc2cc3oc(=O)ccc3cc2O1 | 1.1 ± 0.17 | 0.968 ± 0.026 | 1.09 ± 0.057 | 1.06 ± 0.092 | 1.1 ± 0.042
20 | CC(N/C(=N\C#N)Nc1ccncc1)C(C)(C)C (stereo not given) | 0.99 ± 0.043 | 0.904 ± 0.0014 | 0.989 ± 0.1 | 0.799 ± 0.04 | 0.941 ± 0.073
21 | NCC(=O)CCC(=O)O | 1.01 ± 0.021 | 1.06 ± 0.042 | 1.01 ± 0.021 | 1.1 ± 0.071 | 1.07 ± 0.021
22 | CNCCC(Oc1ccc(C(F)(F)F)cc1)c1ccccc1 (stereo not given) | 0.9505 ± 0.00071 | 0.952 ± 0.12 | 0.948 ± 0.069 | 1.2 ± 0.26 | 0.993 ± 0.052
23 | COc1cc(C)c2c(c1C=O)Oc1c(c(C)c(O)c3c1C(O)OC3=O)OC2=O (stereo not given) | 0.951 ± 0.015 | 0.956 ± 0.028 | 1.06 ± 0.014 | 0.949 ± 0.16 | 0.927 ± 0.077
24 | CO[C@H]1/C=C/O[C@@]2(C)Oc3c(C)c(O)c4c(O)c(c(/C=N/N5CCN(C)CC5)c(O)c4c3C2=O)NC(=O)/C(C)=C\C=C\[C@H](C)[C@H](O)[C@@H](C)[C@@H](O)[C@@H](C)[C@H](OC(C)=O)[C@@H]1C | 1.01 ± 0.064 | 1.07 ± 0.13 | 1.05 ± 0.028 | 1.01 ± 0.037 | 1.08 ± 0.057
25 | O=c1c2cc(O)c(O)cc2oc2cc(O)c([C@@H]3O[C@H](CO)[C@@H](O)[C@H](O)[C@H]3O)c(O)c12 | 1.09 ± 0.13 | 1.045 ± 0.0071 | 1.05 ± 0.035 | 0.988 ± 0.06 | 0.957 ± 0.061
26 | CN1Cc2c(N)cccc2C(c2ccccc2)C1 (stereo not given) | 1.05 ± 0.014 | 1.15 ± 0.021 | 1.03 ± 0.05 | 1.02 ± 0.14 | 1.04 ± 0.014
27 | O=C(/C=C/c1ccc(O)c(O)c1)O[C@@H]1C[C@](O)(C(=O)O)C[C@@H](O)[C@H]1O | 0.9805 ± 0.0064 | 0.95 ± 0.071 | 0.9255 ± 0.0092 | 0.931 ± 0.096 | 0.9705 ± 0.0064
28 | Clc1ccc(C(c2ccccc2Cl)C(Cl)Cl)cc1 (stereo not given) | 0.937 ± 0.013 | 0.895 ± 0.15 | 0.981 ± 0.041 | 1.11 ± 0.021 | 1.03 ± 0.17
29 | NNc1nncc2ccccc12 | 1.055 ± 0.0071 | 1.06 ± 0.057 | 1.055 ± 0.0071 | 1.23 ± 0.25 | 1.28 ± 0.17
30 | COc1cc(O)c2c(=O)cc(C)oc2c1CC=C(C)C | 1.04 ± 0.057 | 1.06 ± 0.078 | 1.04 ± 0.035 | 0.91 ± 0.04 | 0.991 ± 0.15
